# Measurements reported in PubChem BioAssay.
# Activity calls are given as the source filed them.
# Test system: not listed separately
# Assay: splicing luciferase reporter signal modulators, primary screen, spliceosome inhibition project, cell-based, HEK293, splice +/- reporter (AID 1101);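 also: HEK293 cells carrying a splicing-competent luciferase reporter gene; test concentration not given here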
# Settings: luminescence, 24 h, higher = more signal, called active from +8 up or from −8 down
row,Structure (SMILES),z-score
1,CC(C)CN1C(=O)[C@@]2(Cc3ccccc31)c1ccccc1C(=O)N(Cc1ccccc1C(F)(F)F)[C@H]2c1ccc(CO)cc1,-0.596 (inactive)
2,O=C(CS)NCCCCCCNC(=O)[C@H]1C[C@H]2C(=O)N[C@@H](Cc3ccccc3)C(=O)N2[C@H]1c1cccc(OCCO)c1,0.479 (inactive)
3,CCOC(=CC(=O)OC)CC(O)c1cccc(Cl)c1 (centres undefined),-1.02 (inactive)
4,O=C1C[C@]2(c3ccc([N+](=O)[O-])cc3)C(=O)N(Cc3ccccc3)c3cc(CO)ccc3[C@H]2N1CC12CC3CC(CC(C3)C1)C2,1.39 (inactive)
5,C=CCN1C(=O)[C@@]2(O[C@@H](CCO)[C@H]([Si](C)(C)c3ccc(OC)cc3)[C@H]2C)c2cc(N3C(=O)c4ccccc4Oc4ccccc43)ccc21,-3.3 (inactive)
6,CCOC(=O)[C@H]1C/C=C/C[C@H](C(=O)OCC)C(=O)O[C@H]2[C@@H](OC)O[C@H](CO)[C@@H](OC(=O)Nc3ccc(OC)cc3)[C@@H]2OC1=O,0.0675 (inactive)
7,COC(=O)C(CC#Cc1ccc2c(c1)[C@]1(C(=O)N2)[C@H](C(=O)O)[C@H]2C(=O)O[C@H](c3ccccc3)[C@H](c3ccccc3)N2[C@@H]1c1ccccc1OCCO)C(=O)OC,0.78 (inactive)
8,C=CCC(OC(C)=O)[C@@H]1[C@@H](N(Cc2cc3ccccc3o2)C(=O)c2ccc(C)cc2)c2cc(OCCCO)ccc2N1C(=O)Cc1ccc2ccccc2c1 (some centres undefined),-0.793 (inactive)
9,Cc1ccc(S[C@]2(C(=O)NC3CC3)CC(=O)N(Cc3ccccc3Cl)[C@@H]2c2ccc(CO)cc2I)cc1,-0.447 (inactive)
10,C=CCOC(=O)[C@@H]1[C@H]2C(=O)O[C@H](c3ccccc3)[C@H](c3ccccc3)N2[C@H](c2ccc(OCCOC(=O)[C@H]3C[C@H]4C(=O)N[C@@H](CCCCN(C)C)C(=O)N4[C@H]3c3cccc(OCCO)c3)cc2)[C@@]12C(=O)Nc1ccc(I)cc12,0.348 (inactive)
11,O=C1NC(=O)C2C1C=CC(C(O)c1ccc(Br)cc1)N2Nc1ccccn1 (centres undefined),-0.141 (inactive)
12,O=C1NC(=O)C2C1C=CC(C(O)c1c(F)cccc1Cl)N2Nc1ccccn1 (centres undefined),0.824 (inactive)
13,[N-]=[N+]=Nc1ccccc1[C@H]1OC(c2ccc(OCCCO)cc2)=N[C@@]1(CCS(=O)(=O)c1ccccc1)C(=O)N1CCCCC1,-1.21 (inactive)

# Target: Fibroblast growth factor 10 (Homo sapiens) (UniProt O15520)
# Assay: FGF10 binders on small-molecule microarrays, primary screen, biochemical, small-molecule microarray, 635 nm fluorescence (AID 1102)
# Settings: FGF10 binding, fluorescence 635 nm, higher = more signal
# Chain of Fibroblast growth factor 10 (Homo sapiens) (O15520 whole entry, looked up): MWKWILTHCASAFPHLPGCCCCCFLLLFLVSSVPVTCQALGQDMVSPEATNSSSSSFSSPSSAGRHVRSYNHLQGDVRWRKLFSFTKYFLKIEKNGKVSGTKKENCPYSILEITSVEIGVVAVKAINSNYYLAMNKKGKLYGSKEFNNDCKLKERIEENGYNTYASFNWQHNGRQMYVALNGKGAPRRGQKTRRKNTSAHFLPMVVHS
row,Structure (SMILES),composite z-score
1,O=C1O[C@@H](c2ccccc2)[C@@H](c2ccccc2)N2[C@@H](c3ccc(O)cc3)[C@]3(C(=O)Nc4ccccc43)[C@@H](C(=O)Nc3nc4ccccc4s3)[C@H]12,0.488
2,C=C(COC)/C(=C/C[C@@H](OC(=O)c1ccncc1)c1cccc(OCCO)c1)c1cnc2ccccc2c1,1.48
3,O=C1O[C@@H](c2ccccc2)[C@@H](c2ccccc2)N2[C@@H](c3ccccc3OCCO)[C@]3(C(=O)Nc4ccc(C#CCCO)cc43)[C@@H](C(=O)N3CCN(c4ncccn4)CC3)[C@H]12,0.376
4,COC(=O)C[C@H]1O[C@]2(C(=O)N(C)c3ccccc32)[C@@H](C)[C@@H]1[Si](C)(C)c1ccc(C)cc1,0.749
5,Cc1ccc(C(C)CC(O)C2C=CC3C(=O)N(c4ccccc4)C(=O)C3N2Nc2ccc(C(C)C)cc2)o1 (centres undefined),0.545
6,C[n+]1ccc(CCCO)cc1,0.113
7,C=C(COC)/C(=C/C[C@@H](OC(=O)c1ccncc1)c1ccc(CO)o1)c1cnc2ccccc2c1,1.59
8,CCOC(=O)[C@H]1C/C=C/C[C@H](C(=O)OCC)C(=O)O[C@H]2[C@@H](OC)O[C@H](CO)[C@@H](OC(=O)CCc3ccccc3)[C@@H]2OC1=O,-0.785
9,CCCCC(=C=CC[C@@H](O)c1ccc(OCCO)cc1)C[C@@H](O)COCc1ccccc1,1.01
10,CCCc1cccc(=O)o1,0.215
11,COCC(=C=CC[C@H](O)c1ccc(OCCO)cc1)C[C@H](O)COCc1ccccc1,0.605
12,O=C(NC1CC1)[C@@H]1c2ccccc2C(=O)N(Cc2ccccc2)[C@H]1c1ccc(CO)cc1,0.209
13,COCCOC(=O)N1C(=O)[C@@]2(c3cc(C#CC4=CCCCC4)ccc31)[C@H](C(=O)N1CCN(c3ncccn3)CC1)[C@H]1C(=O)O[C@H](c3ccccc3)[C@H](c3ccccc3)N1[C@@H]2c1ccc(O)cc1,0.664
14,O=C1C2C=CC(C(O)c3cc(C(F)(F)F)cc(C(F)(F)F)c3)N(Nc3ccc([N+](=O)[O-])cc3)C2C(=O)N1c1ccccc1 (centres undefined),0.902
15,C=CCOC(=O)[C@@H]1[C@H]2C(=O)O[C@H](c3ccccc3)[C@H](c3ccccc3)N2[C@H](c2ccc(OCCOC(=O)[C@H]3C[C@H]4C(=O)N[C@@H](CCCCNC(C)=O)C(=O)N4[C@H]3c3cccc(OCCO)c3)cc2)[C@@]12C(=O)Nc1ccc(I)cc12,0.909
16,COC(=O)[C@@]1(Cc2ccccc2)[C@H]2c3cc(C(=O)N4CCCC4)n(C[C@H](O)CO)c3C[C@H]2CN1C(=O)c1ccccc1,-0.209
17,COCCCNC(=O)[C@]1(CCC(=O)OC(C)(C)C)N=C(c2ccc(OCCCO)cc2)O[C@@H]1c1ccccc1,0.417
18,COCCOC(=O)N1C(=O)[C@@]2(c3cc(C#CC4=CCCCC4)ccc31)[C@H](c1ccccc1OCCO)N1[C@H](c3ccccc3)[C@H](c3ccccc3)OC(=O)[C@H]1[C@@H]2C(=O)N1CCc2cc(OC)c(OC)cc2C1,0.848

row,Structure (SMILES),composite z-score
1,CC(C)(C)OC(=O)CC[C@]1(C(=O)N2CCOCC2)N=C(c2ccc(OCCCO)cc2)O[C@H]1c1ccccc1,1.05
2,COCCOC(=O)N1C(=O)[C@@]2(c3cc(C#CC4=CCCCC4)ccc31)[C@H](c1ccc(O)cc1)N1[C@H](c3ccccc3)[C@H](c3ccccc3)OC(=O)[C@H]1[C@@H]2C(=O)Nc1nc2ccccc2s1,1.33
3,CC1CC/C=C\[C@H]2OC34C=CCN(c5ccc6ccccc6c5)C(=O)[C@H]3N(C(CO)C(C)C)C(=O)[C@@H]4C2C(=O)O1 (some centres undefined),-0.209
4,CC(C)CNC(=O)[C@@H]1c2ccccc2C(=O)N(Cc2cc(F)cc(C(F)(F)F)c2)[C@H]1c1ccc(CO)cc1,0.301
5,C=C[C@H](COC(C)=O)NS(=O)(=O)c1ccc(Br)cc1,-0.28
6,CC(C)CN1C(=O)[C@@]2(Cc3ccccc31)c1ccccc1C(=O)N(Cc1ccccc1C(F)(F)F)[C@H]2c1ccc(CO)cc1,-0.621
7,O=C(CS)NCCCCCCNC(=O)[C@H]1C[C@H]2C(=O)N[C@@H](Cc3ccccc3)C(=O)N2[C@H]1c1cccc(OCCO)c1,1.51
8,CCOC(=CC(=O)OC)CC(O)c1cccc(Cl)c1 (centres undefined),-0.617
9,O=C1C[C@]2(c3ccc([N+](=O)[O-])cc3)C(=O)N(Cc3ccccc3)c3cc(CO)ccc3[C@H]2N1CC12CC3CC(CC(C3)C1)C2,-0.36
10,C=CCN1C(=O)[C@@]2(O[C@@H](CCO)[C@H]([Si](C)(C)c3ccc(OC)cc3)[C@H]2C)c2cc(N3C(=O)c4ccccc4Oc4ccccc43)ccc21,0.916
11,CCOC(=O)[C@H]1C/C=C/C[C@H](C(=O)OCC)C(=O)O[C@H]2[C@@H](OC)O[C@H](CO)[C@@H](OC(=O)Nc3ccc(OC)cc3)[C@@H]2OC1=O,1
12,COC(=O)C(CC#Cc1ccc2c(c1)[C@]1(C(=O)N2)[C@H](C(=O)O)[C@H]2C(=O)O[C@H](c3ccccc3)[C@H](c3ccccc3)N2[C@@H]1c1ccccc1OCCO)C(=O)OC,1.19
13,C=CCC(OC(C)=O)[C@@H]1[C@@H](N(Cc2cc3ccccc3o2)C(=O)c2ccc(C)cc2)c2cc(OCCCO)ccc2N1C(=O)Cc1ccc2ccccc2c1 (some centres undefined),-0.204
14,Cc1ccc(S[C@]2(C(=O)NC3CC3)CC(=O)N(Cc3ccccc3Cl)[C@@H]2c2ccc(CO)cc2I)cc1,1.4
15,C=CCOC(=O)[C@@H]1[C@H]2C(=O)O[C@H](c3ccccc3)[C@H](c3ccccc3)N2[C@H](c2ccc(OCCOC(=O)[C@H]3C[C@H]4C(=O)N[C@@H](CCCCN(C)C)C(=O)N4[C@H]3c3cccc(OCCO)c3)cc2)[C@@]12C(=O)Nc1ccc(I)cc12,1.02
16,O=C1NC(=O)C2C1C=CC(C(O)c1ccc(Br)cc1)N2Nc1ccccn1 (centres undefined),0.557
17,O=C1NC(=O)C2C1C=CC(C(O)c1c(F)cccc1Cl)N2Nc1ccccn1 (centres undefined),0.48
18,[N-]=[N+]=Nc1ccccc1[C@H]1OC(c2ccc(OCCCO)cc2)=N[C@@]1(CCS(=O)(=O)c1ccccc1)C(=O)N1CCCCC1,0.354
